Rows were chosen to be rich in hits. Some 1.6% of all compounds tested hit in one or more screens of this group.
IkB sig inh: IkB pathway inhibition in ABC-DLBCL cells. ABC-DLBCL IkBa-CBG/CBR dual luciferase ratio, 4 h; response scale: scaled: untreated 0%, proteasome inhibitor 100%. Potency, µM (highest dose often 57.1 µM), for inactives: top-dose IkBa stabilization activation. 110,000 compounds, 0.04% hits; active means well fitted curve in the direction sought with a large enough effect in the signal ratio, not every such curve was filed as active; inconclusive means small, poorly fitted or top-dose-only effect, or a change in a side signal; the % refers to the signal ratio;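 further: the direction sought is a rising ratio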
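Curves were fitted separately to fusion (green), unfused (red) and ratio luminescence, then classed by r2, magnitude and activity. Cells: OCI-Ly3, 4 h compound plus doxycycline at 37C; 10 uM MG-132 defined full response.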
p53ts 39C kill: cytotoxicity in p53ts cells at nonpermissive temperature; H1299-p53A138V viability at 39C, ATP luminescence, 24 h; Potency, µM (highest dose often 46.1 µM), for inactives: at the highest dose activity change, negative = cell killing, most hits filed as cytotoxic; 130,000 compounds, 1.5% hits; AID 902; further: on the % scale 0 is the no-effect control and ±100 the full control effect; nearly all actives have a fitted effect of over 55% in size
Peg3 imprint: induces erasure of genomic imprints in mouse ES cells. mouse ES Peg3-LacZ reporter, beta-gal luminescence, 40 h. Potency, µM (highest dose often 60.7 µM), inactives show at the highest dose activity change, positive = activation, actives largely listed as activators. 110,000 compounds, 0.02% hits
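Imprint erasure is scored as LacZ activity from the silenced maternal Peg3 allele in feeder-free female ES cells cultured 40 h with LIF. Luminescence is normalized to in-plate negative controls and fitted to the Hill equation.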
p53ts 32C kill: p53ts cell cytotoxicity, permissive temperature; AID 924; Potency, µM (top dose mostly 46.1 µM), inactives show top-dose activity change, negative = cytotoxicity, actives largely listed as cytotoxic; 130,000 compounds, 0.93% hits; H1299-p53A138V at 32C, ATP luminescence viability, 24 h;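 further: 0% = DMSO and -100% = full killing by reference compound; nearly all actives have a fitted effect of over 55% in size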
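Viability by ATPlite luminescence after 24 h compound treatment (up to 46 uM) at the permissive 32C. Cells are H1299 carrying p53 A138V. Scale runs from DMSO basal to 100 uM tamoxifen as full kill; AC50 from Hill fits.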
* hit, by the source's call; ? = inconclusive; . = not tested or not shown; [ ] = dose if it differs, or a comment. Unless noted, the call rests on the fitted dose curve; in most records, active means well fitted curve in the direction sought with a large enough effect; inconclusive means small, poorly fitted or top-dose-only effect, or another doubt; inactive means no such curve, though single readings can be large; an effect the other way counts as inactive or inconclusive. Potency means the concentration at half of the fitted maximal effect.

SMILES	IkB sig inh	p53ts 39C kill	Peg3 imprint	p53ts 32C kill
Cc1ccc(C(=O)c2cn(Cc3c(F)cccc3Cl)c3nc(C)ccc3c2=O)cc1	?	-5%	-5%[10.9 µM]	17%
CCOC(=O)c1sc(NC(=O)/C=C/c2ccc(OCC)cc2)c(C(=O)OCC)c1C	1%	2%	-16%[10.9 µM]	13%
Cc1ccc(NC(=O)CSc2ncc(-c3ccccc3)[nH]2)cc1	?	-23%	-11%[10.9 µM]	8%
COC(=O)N1CCC2(CC1)CN(c1ccc(-c3ccccc3)cc1)C2	11%[11.4 µM]	-14%	.	-15%
OCc1cc([C@@H](O)CNCCCCCCOCCCCc2ccccc2)ccc1O	?	13µM*	-16%	-2%
COc1ccc(/C=C/C(=O)Nc2sc(C)c(C)c2C(=O)O)cc1	96%	13%	-12%[10.9 µM]	2.5µM*
COc1ccc(C(=O)C(CN2CCOCC2)c2ccccc2)cc1F (stereo not drawn)	?	20µM*	-28%	?
COC(=O)Cc1ccc(NC(=O)c2ccc(Br)o2)cc1	0%	?	-75%	-28%
Cc1nc2sccn2c(=O)c1S(=O)(=O)Nc1cc(C(F)(F)F)ccc1Cl	?	-20%	-15%[10.9 µM]	-4%
CCCS(=O)(=O)Nc1cc(-c2cn3ccc(C)cc3n2)ccc1C	-1%	?	-6%[10.9 µM]	?
Cc1sc2ncnc(Sc3nnnn3-c3ccccc3)c2c1C	?	-19%	-33%	?
Nc1nnc(CC(=O)N/N=C\c2cc([N+](=O)[O-])ccc2O)s1	.	8%	.	.
Cc1cccc(-c2nc(CSCC(=O)N3CCN(c4ccccc4)CC3)c(C)o2)c1	6%	-21%	12%[10.9 µM]	-6%
CCCCOC(=O)c1ccc(NC(=O)c2sc3nc(C)cc(C)c3c2N)cc1	?	?	-12%[10.9 µM]	16µM*
O=C(Nc1ccc(Cl)cc1)c1cc(S(=O)(=O)NC2CCCCCC2)ccc1F	?	13µM*	-14%[10.9 µM]	4%
O=C(/C=C/c1ccc(O)c(O)c1)OC1C[C@](O)(C(=O)O)C[C@@H](O)[C@H]1O (stereo partly drawn)	0%	8%	-3%	4%[1.84 µM]
Cc1ccc(Cc2cn3cc(-c4ccccc4)nc3s2)cc1	?	4µM*	-22%[10.9 µM]	?
COc1ccc(-c2nn3c(-c4ccccc4C)nnc3c3ccccc23)cc1	4%	10µM*	5%[10.9 µM]	25%
O=C(O)[C@@H]1[C@H](C(=O)O)[C@H]2C(=O)C=C[C@H]1N2Cc1ccccc1	4µM*	2%[9.22 µM]	-19%[10.9 µM]	6%[9.22 µM]
CCn1c(C)nc2cc(-c3nc4n(n3)Cc3ccccc3-4)ccc21	0%	0.4µM*	-97%	0.32µM*
CCN(CC)S(=O)(=O)c1ccc(NC(=O)c2nn(C)c3c2CSc2ccccc2-3)cc1	?	-2%	-9%[10.9 µM]	1%
CS(=O)(=O)c1oc(-c2ccc(F)cc2)nc1S(=O)(=O)c1ccc(Cl)cc1	?	4µM*	-40%[10.9 µM]	13µM*
CCOC(=O)C1(N(CC)CC)Sc2cc(C)ccc2NC1=O (stereo not drawn)	5%	16µM*	-30%	-18%
CCOc1ccc(C(=O)Nc2onc3c2CCCC3)cc1	3%	16µM*	-40%[10.9 µM]	6.3µM*
CCC(C)Cn1c(/C=C/c2ccccc2)nc2ccccc21 (stereo not drawn)	?	13µM*	-14%[10.9 µM]	?
SMILES	IkB sig inh	p53ts 39C kill	Peg3 imprint	p53ts 32C kill
COc1ccc(-c2nc3ccccc3n2Cc2ccc(C(C)C)cc2)cc1	?	18µM*	-16%[10.9 µM]	28%
CC(C)Nc1ccc(-c2nc(-c3ccccn3)no2)cc1[N+](=O)[O-]	0%	-3%	-16%[10.9 µM]	-9%
COC(=O)c1c(NC(=O)c2ccc(C)o2)sc2c1CCCCC2	9%	-28%	-34%	-13%
O=S(=O)(NCc1ccc(F)cc1)c1ccc2[nH]c3c(c2c1)CCCC3	.	.	.	9%
COc1ccc(NC(=O)c2c(NCc3ccc(C)o3)sc3c2CCC(C)C3)c(OC)c1 (stereo not drawn)	?	20µM*	-24%[10.9 µM]	?
CC(C)(C)c1ccc(C(=O)Nc2onc3c2CCCC3)cc1	-2%	13µM*	-12%[10.9 µM]	13µM*
OC[C@H]1O[C@@H](n2cnc3c(NCc4ccccc4)ncnc32)[C@H](O)[C@@H]1O	.	10µM*	-1%	6.3µM*
CCc1nc2ccccc2n1CCCCOc1ccc(Cl)cc1	0%	-28%	-6%[10.9 µM]	-3%
O=S1(=O)C=C(Sc2nnc(-c3ccccc3)o2)c2ccccc21	?	?	-54%	13µM*
Cc1c(Cl)cccc1NC(=O)c1cc(-c2ccc(O)cc2)on1	?	-6%	-17%	13%
CCc1ccc(NS(=O)(=O)c2ccc3[nH]c4c(c3c2)CCCCCC4)cc1	4%	20µM*	-14%[10.9 µM]	11%
Cc1ccc2nc(/C(C#N)=C/c3ccc(-c4cccc(Cl)c4)o3)[nH]c2c1	?	4µM*	-7%[10.9 µM]	?
Cc1cccc(OCCCCn2c(C3CC(=O)N(c4ccc(C)cc4C)C3)nc3ccccc32)c1 (stereo not drawn)	-2%	25µM*	-10%[10.9 µM]	?
CC1CCc2nc(NC(=O)c3ccco3)sc2C1 (stereo not drawn)	?	2.5µM*	-83%	2.5µM*
O=S(=O)(NCc1ccccc1)c1ccc2[nH]c3c(c2c1)CCCCC3	-3%	32µM*	-7%[10.9 µM]	4%
CCS(=O)(=O)c1oc(-c2ccc(F)cc2)nc1S(=O)(=O)c1ccc(Br)cc1	?	1.6µM*	-34%[10.9 µM]	7.1µM*
CC(C)Nc1ncnc2c1cnn2-c1ccc(Cl)cc1	?	16µM*	-28%	13µM*
O=C(Nc1noc2ccccc12)c1ccc(F)cc1	2%	?	-31%[10.9 µM]	10µM*
Cc1ccc(S(=O)(=O)N(CC(=O)O)Cc2cccc(C)c2)cc1	.	7%	.	-6%
NC(=O)[C@@H]1CCCN1Cc1ccc2c(c1)OCO2	-1%[11.4 µM]	-4%[9.22 µM]	-16%[10.9 µM]	-4%[9.22 µM]
COc1ccccc1C(=O)OCc1cc(=O)n2c(C)csc2n1	?	0.13µM*	-24%[10.9 µM]	?
Cc1cc(C)cc(NC(=O)Cn2c(=O)n(CC(=O)NCCc3ccccc3)c(=O)c3ccccc32)c1	?	20µM*	-9%[10.9 µM]	?
COc1ccc(NC(=O)c2ccc3c(=O)n4nc(Nc5ccccc5C)sc4nc3c2)cc1	-1%	-22%	-9%[10.9 µM]	-29%
COc1cc(Cl)c(C)cc1NC(=O)Cn1cc(S(=O)(=O)N2CCC(C)CC2)c2ccccc2c1=O	6%	-7%	-15%[10.9 µM]	13%
C=CCOC(=O)c1sc(NC(=O)c2ccco2)nc1C	6%	?	-66%	10µM*
COc1ccc(CNC(=O)CCNS(=O)(=O)c2ccc3c(c2)CCCC(=O)N3)cc1	1%	-7%	3%[10.9 µM]	-9%
O=C(O)c1[nH]c2c([N+](=O)[O-])cc([N+](=O)[O-])cc2c1C(=O)O	-1%[11.4 µM]	11%[9.22 µM]	-18%[10.9 µM]	-3%[9.22 µM]
CC(C)(C(=O)O)c1ccc([C@@H](O)CCCN2CCC(C(O)(c3ccccc3)c3ccccc3)CC2)cc1	-2%	.	.	.
Nc1nc(Nc2cccc(F)c2)nc2ccccc12	0%	13µM*	-86%	?
Cc1ccc(S(=O)(=O)NCc2cn3c(C)csc3n2)cc1	0%	11%	-10%	-3%

High-throughput results: PubChem, National Center for Advancing Translational Sciences (NCATS)
